Data reported in PubChem BioAssay AID1159580 (chemical genetic matrix, 2015).
Values joined by “and” are separate entries in the source; they are usually repeats but may differ in a detail not shown here. Equal entries are not always repeated. About 2,000 (36%) of roughly 5,500 compounds were called active. Inconclusive results (about 18%) are left out. No stated cut-off is given here; in the data, active means normalized growth mostly below about 0.91 (no sharp cut-off); inconclusive means no clear call, values can overlap the other calls; inactive means mostly above about 0.92. This is one part of the list.

Assay: chemical genetic growth profiling, strain panel (AID 1159580);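 further: tested at 20 µM; growth read once vehicle control cultures reached saturation at 30 °C; 1 = growth at the plate median or of vehicle wells; lower values mean less growth of the strain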
Details: S. cerevisiae deletion strains, growth OD

Measured: normalized growth

CO[C@H]1C[C@H](O[C@H]2[C@H](C)[C@@H](OC3O[C@H](C)C[C@H](N(C)C)[C@H]3O)[C@@H](C)C[C@]3(CO3)C(=O)[C@H](C)[C@@H](O)[C@@H](C)[C@@H](C)OC(=O)[C@@H]2C)O[C@@H](C)[C@@H]1O (some centres not stated)
inactive: locus YAL013W, strain DEP1, active compounds read low 1.01 | locus YAL021C, strain ccr4, active compounds read low 1.03 | locus YAL026C, strain drs2, active compounds read low 0.991 | locus YAL030W, strain snc1, active compounds read low 1.01 | locus YBL061C, strain skt5, active compounds read low 1 | locus YBR009C, strain hhf1, active compounds read low 0.96 | locus YBR021W, strain FUR4, active compounds read low 0.994 | locus YBR023C, strain chs3, active compounds read low 1.02 | locus YBR171W, strain sec66, active compounds read low 0.996 | locus YBR229C, strain ROT2, active compounds read low 1.02 | locus YBR231C, strain swc5, active compounds read low 1.02 | locus YBR279W, strain paf1, active compounds read low 1.01 | locus YCL011C, strain gbp2, active compounds read low 0.998 | locus YCL016C, strain dcc1, active compounds read low 1.02 | locus YCL029C, strain bik1, active compounds read low 1 | locus YCL061C, strain MRC1, active compounds read low 1.02 | locus YCL069W, strain vba3, active compounds read low 1 | locus YCR088W, strain abp1, active compounds read low 1.01 | locus YDL005C, strain med2, active compounds read low 1.02 | locus YDL035C, strain GPR1, active compounds read low 1.01 | locus YDL040C, strain nat1, active compounds read low 1.01 | locus YDL074C, strain BRE1, active compounds read low 1.02 | locus YDL101C, strain DUN1, active compounds read low 1.02 | locus YDL134C, strain PPH21, active compounds read low 1.01 | locus YDL185W, strain tfp1, active compounds read low 1.01 | locus YDL192W, strain arf1, active compounds read low 1.01 | locus YDR001C, strain nth1, active compounds read low 1 | locus YDR069C, strain doa4, active compounds read low 1.03 | locus YDR101C, strain arx1, active compounds read low 1 | locus YDR137W, strain rgp1, active compounds read low 0.998 | locus YDR150W, strain NUM1, active compounds read low 1 | locus YDR159W, strain sac3, active compounds read low 0.994 | locus YDR162C, strain NBP2, active compounds read low 1.01 | locus YDR195W, strain ref2 1.01 | locus YDR297W, strain sur2, active compounds read low 1.01 | locus YDR318W, strain mcm21, active compounds read low 1.01 | locus YDR334W, strain swr1, active compounds read low 0.995 | locus YDR335W, strain msn5, active compounds read low 0.998 | locus YDR388W, active compounds read low 0.991 | locus YDR392W, strain spt3, active compounds read low 0.945 | locus YDR502C, strain sam2, active compounds read low 1.02 | locus YEL003W, strain gim4, active compounds read low 0.987 | locus YEL037C, strain rad23, active compounds read low 0.994 | locus YEL061C, strain CIN8 (second series), active compounds read low 0.999 | locus YEL061C, strain CIN8, active compounds read low 1 | locus YER015W, strain faa2, active compounds read low 0.992 | locus YER016W, strain bim1, active compounds read low 1.02 | locus YER110C, active compounds read low 0.986 | locus YER111C, strain swi4, active compounds read low 1 | locus YER155C, strain BEM2 (second series), active compounds read low 1.02 | locus YER155C, strain BEM2, active compounds read low 1 | locus YER167W, strain BCK2, active compounds read low 1.01 | locus YFR010W, strain ubp6, active compounds read low 0.988 | locus YGL078C, strain dbp3, active compounds read low 1 | locus YGL086W, strain mad1, active compounds read low 0.995 | locus YGL167C, strain pmr1, active compounds read low 0.994 | locus YGL173C, strain kem1, active compounds read low 1 | locus YGL227W, strain vid30, active compounds read low 1.02 | locus YGL240W, strain doc1, active compounds read low 1.03 | locus YGL248W, strain PDE1, active compounds read low 1.02 | locus YGL253W, strain hxk2, active compounds read low 1.02 | locus YGR078C, strain PAC10, active compounds read low 1.02 | locus YGR135W, strain pre9, active compounds read low 1.01 | locus YGR229C, strain SMI1, active compounds read low 1.03 | locus YGR252W, strain gcn5, active compounds read low 1.14 | locus YHR013C, strain ard1, active compounds read low 1.02 | locus YHR027C, strain rpn1, active compounds read low 0.999 | locus YHR030C, strain SLT2, active compounds read low 1.01 | locus YHR079C, strain IRE1 (second series), active compounds read low 0.989 | locus YHR079C, strain IRE1, active compounds read low 1.01 | locus YHR094C, strain hxt1, active compounds read low 0.98 | locus YHR129C, strain ARP1, active compounds read low 0.998 | locus YHR142W, strain chs7, active compounds read low 0.972 | locus YHR200W, strain rpn10, active compounds read low 1.01 | locus YIL066C, strain RNR3, active compounds read low 1.02 | locus YIL073C, strain SPO22, active compounds read low 1.05 | locus YIL125W, strain kgd1, active compounds read low 1 | locus YIR030C, strain dcg1, active compounds read low 0.993 | locus YJL092W, strain hpr5, active compounds read low 1.01 | locus YJL095W, strain BCK1 (second series), active compounds read low 1.01 | locus YJL095W, strain BCK1, active compounds read low 1.03 and 0.995 | locus YJL115W, strain asf1, active compounds read low 0.991 | locus YJL129C, strain trk1, active compounds read low 1 | locus YJL134W, strain LCB3, active compounds read low 1 | locus YJL154C, strain vps35, active compounds read low 1 | locus YJL164C, strain tpk1, active compounds read low 0.982 | locus YJL166W, strain qcr8, active compounds read low 1.03 | locus YJL168C, strain set2, active compounds read low 0.987 | locus YJL187C, strain SWE1 (second series), active compounds read low 1.02 | locus YJL187C, strain SWE1, active compounds read low 1 | locus YJR043C, strain POL32, active compounds read low 1.02 | locus YJR066W, strain TOR1, active compounds read low 0.981
